Data taken from PubChem BioAssay (NCI).
About 79,000 compounds went through this panel and 15% of them were active in at least one assay; those are over-represented in the sample as a whole. The source made the active and inactive calls. Cut-off read from the data, not from the text of the source: active = growth inhibition above about 70%; inactive = the rest.

test: NCI Yeast Anticancer Drug Screen. Data for the cln2 rad14 strain (AID 165);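 note: 0% = growth equal to vehicle treated cultures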; conditions: S. cerevisiae cln2 rad14 strain, at 50.0 µM, active compounds read high
Method in brief: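 cln2 rad14 yeast strain; compound exposure; growth inhibition read vs vehicle controls.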

Row | SMILES | growth inhibition
1 | O=C(/C=C/c1cccc(Cl)c1)c1ccccc1 | 12.9% (inactive)
2 | COc1cccc(N2C(=O)C3CC(CC(C)(C)C)c4c([nH]c5ccccc45)C3C2=O)c1 (stereo not given) | 19.7% (inactive)
3 | O=C1c2ccccc2NC(=O)C2C1C(c1ccccc1)CC2(O)c1ccccc1 (stereo not given) | 68% (inactive)
4 | CCOC(=O)C1SC(=Nc2ccc(Cl)cc2)N=C1C (stereo not given) | 90% (active)
5 | COC(=O)c1nc(=S)[nH]c(C(=O)OC)c1C(=O)c1ccccn1 | 70.5% (active)
6 | Cn1c2c(c3ccccc31)CCN1C[C@@H]3CCCC[C@H]3C[C@@H]21 | -58.1% (inactive)
7 | CCCCCCCCCCCC1=NCCN1CCNCCCC | 97.3% (active)
8 | CN=C(N)N/N=C(\C)c1ccc2c(c1)Cc1cc(/C(C)=N/NC(N)=NC)ccc1-2 | 85.3% (active)
9 | O=C(Nc1ccccc1)OCCc1ccc(Br)cc1 | -7.85% (inactive)
10 | CN(C)CC/C(=N\Nc1ccc(Cl)cc1)c1ccccc1 | 95.9% (active)
11 | O=C1Nc2ccccc2/C1=N\N=c1/scc(-c2ccccc2)n1-c1ccccc1 | 62.6% (inactive)
12 | CC(C)(C)C(=O)CC(=O)C(F)(F)C(F)(F)C(F)(F)F.CC(C)(C)C(=O)CC(=O)C(F)(F)C(F)(F)C(F)(F)F.CC(C)(C)C(=O)CC(=O)C(F)(F)C(F)(F)C(F)(F)F.[Fe] | 19.8% (inactive)
13 | COc1cc(N=Nc2cccc(S(N)(=O)=O)c2)c2ccccc2c1N | 95.5% (active)
14 | O=C(/C=C/C(=O)OCCCl)OCCCl | -22.8% (inactive)
15 | CCc1ccccc1NC(=O)C1=C(C)NC(C)=C(C(=O)Nc2c(CC)cccc2CC)C1c1ccc2c(c1)OCO2 (stereo not given) | 85.8% (active)
16 | Oc1c(Cl)cc(Cl)c2cccnc12 | 98.2% (active)
17 | COc1ccc2c(c1)[n+]([O-])c(-c1ccccc1)c(N)[n+]2[O-] | 98.8% (active)
18 | O=c1cccccc1[O-].O=c1cccccc1[O-].O=c1cccccc1[O-].[Sm+3] | 90.2% (active)
19 | CCCCCCCCCCCCCCCCNc1ccn(C2CC(OP(=O)(O)OCC3OC(n4cc(CC)c(=O)[nH]c4=O)CC3O)C(CO)O2)c(=O)n1 (stereo not given) | 39.5% (inactive)
20 | Nc1ccccc1OCC(O)CN1CCN(Cc2ccccc2)CC1 (stereo not given) | 16% (inactive)

Row | SMILES | growth inhibition
21 | O=S(=O)(O)c1ccc(O)c2cc(Nc3ccccc3)ccc12 | -28.6% (inactive)
22 | CCOC(=O)/C(=C\c1ccc(-c2ccccc2)cc1)C(C)=O | 45.5% (inactive)
23 | O=C(C(Oc1ccc(Cl)cc1)Oc1ccc(Cl)cc1)N(O)c1ccccc1OCc1ccccc1 | 53.6% (inactive)
24 | CN(C)CC1CCC/C(=C\c2ccc(Cl)cc2)C1=O (stereo not given) | 87% (active)
25 | COc1ccc(/C=N/Nc2ccccc2)cc1 | 98.7% (active)
26 | O=C1c2ccccc2-c2ccccc2C(=O)C1(Br)Br | 47.3% (inactive)
27 | CC(=O)Nc1ccc(C(=O)n2[nH]c(C)c(/C=C3\C(=O)C=Cc4ccccc43)c2=O)cc1 | 98.7% (active)
28 | CC1OC2CC(=O)OC2C2=C1C(=O)c1c(O)cccc1C2=O (stereo not given) | 91.4% (active)
29 | CCOC(=O)C(CCSC)C(=O)OCC | 76.1% (active)
30 | C[CH2][Sn]([CH2]C)([O]C(=O)c1cccc(OC)c1)[O][Sn]([CH2]C)([CH2]C)[O]C(=O)c1cccc(OC)c1 | 40.8% (inactive)
31 | O=C(Nc1ccccc1)Oc1c(Cl)c(Cl)c(Cl)c(Cl)c1Cl | -20.8% (inactive)
32 | CCN(CC)CCNc1ccc2nnn3c4ccc([N+](=O)[O-])cc4c(=O)c1c23 | 36.2% (inactive)
33 | CCCCCCN(CCCCCC)CCC(=O)c1ccc2cc(Br)c3ccccc3c2c1 | 96.8% (active)
34 | COC(=O)/C=C1/Nc2ccc(Cl)cc2C(=O)NC1=O | 28.9% (inactive)
35 | CN(C)COC(=S)SCN(C)C | 52.9% (inactive)
36 | Clc1ccc(-c2noc(CN3CCCCC3)n2)cc1 | 73.3% (active)
37 | CCCCCCCCCCCCCC(=O)OCC(O)CO (stereo not given) | 75.3% (active)
38 | CCC[CH2][Sn]([CH2]CCC)([O]C(=O)c1cccc(F)c1)[O]C(=O)c1cccc(F)c1 | 14.9% (inactive)
39 | CCCCCCCCCCCCCCCCC1CCc2ccccc21 (stereo not given) | 89.8% (active)
40 | CCOC(=O)NCCCc1ccc2oc3ccccc3c2c1 | -12.7% (inactive)
